Tb PYK inh – inhibitors of Trypanosoma brucei pyruvate kinase | Q57TT1 | TbPYK enzyme, Kinase-Glo Plus ATP luminescence, 45 min | Potency, µM (series often up to 76.8 µM), actives largely listed as inhibitors | actives 0.12% (n = 410,000); further: nearly all actives have a fitted effect of over 50% in size
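Luminescence from Kinase-Glo Plus, added after a 45-minute room-temperature reaction, served as the end-point read-out. The enzyme and substrate were preincubated with compound before ADP (130 uM final) initiated turnover. Concentration-effect curves came from normalized qHTS data.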
FBPA Giardia inh – blocks Giardia fructose-bisphosphate aldolase activity. A8B2U2. purified Giardia FBPA. Potency, µM (titrated, usually from 59.6 µM), usual class: inhibitors. actives 0.71% (n = 290,000); further: nearly all actives have a fitted effect of over 55% in size
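40 nM FBPA preincubated 10 min at RT with compound (up to 57.5 uM final), then substrate plus GAPDH/TPI/NAD/arsenate coupling and diaphorase/resazurin added. Fluorescence read after 20 min at RT, 525/598 nm.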
LmPK inh – LmPK (Leishmania mexicana) enzyme inhibition. Q27686. purified LmPK, Kinase-Glo ATP luminescence, 1 h. Potency, µM (series often up to 57.5 µM), actives largely listed as inhibitors. actives 0.37% (n = 290,000)
Target sequence (Q27686 whole entry, looked up): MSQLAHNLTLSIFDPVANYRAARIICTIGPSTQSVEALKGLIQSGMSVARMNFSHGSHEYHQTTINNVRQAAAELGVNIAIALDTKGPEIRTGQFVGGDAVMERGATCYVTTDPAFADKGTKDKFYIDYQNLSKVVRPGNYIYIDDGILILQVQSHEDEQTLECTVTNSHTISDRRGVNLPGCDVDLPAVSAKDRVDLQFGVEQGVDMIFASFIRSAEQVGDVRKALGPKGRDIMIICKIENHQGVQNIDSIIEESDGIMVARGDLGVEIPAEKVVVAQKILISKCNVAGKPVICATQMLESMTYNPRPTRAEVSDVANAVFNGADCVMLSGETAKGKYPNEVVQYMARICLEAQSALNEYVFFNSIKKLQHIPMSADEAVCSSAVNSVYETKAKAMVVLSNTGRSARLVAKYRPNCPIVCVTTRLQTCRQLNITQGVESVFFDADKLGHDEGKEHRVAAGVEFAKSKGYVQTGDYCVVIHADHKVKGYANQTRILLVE
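Screened at intermediate enzyme activity to detect both inhibitors and activators: LmPK at 0.1 nM, with a 0.5 nM enzyme column as activation reference. PEP 0.5 mM, ADP 0.1 mM; ATP detected by luminescence after 1 h.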
Shiga inhibitor – blocks Shiga toxin action in Vero cells. inhibition, % at 38.7 µM. actives 9.2% (n = 290,000). AID 2315. Vero cells, Shiga toxin protein synthesis inhibition reporter; in the data active means inhibition mostly above about 28%, no sharp cut-off; inactive means mostly below about 43%
RE007 growth inh – less growth of the S. pombe RE007 Vpr strain; actives 0.21% (n = 360,000); S. pombe RE007 Vpr strain, BacTiter-Glo ATP luminescence, 24 h; Potency, µM (doses to about 92.2 µM), usual class: inhibitors; AID 651644; active means well fitted falling curve with a large enough effect; inconclusive means small, poorly fitted or top-dose-only effect; inactive means no such curve, though single readings can be large or run the other way; further: nearly all actives have a fitted effect of over 50% in size
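Fission yeast strain RE007, carrying one chromosomally integrated HIV-1 vpr copy, was seeded at OD 0.01 in PMG+AL medium with 23 nL pinned compound. After 24 h at 30 °C and 99% humidity, viability was read by BacTiter-Glo luminescence.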
Cycloheximide cs – counter-screen for Shiga toxin inhibitors: cycloheximide protein synthesis inhibition; cell reporter, cycloheximide protein synthesis inhibition counterscreen; max response, %; actives 12% (n = 300,000); AID 2314; in the data active means max response mostly above about 13%, no sharp cut-off; inactive means mostly below about 14%; further: read at 38.3 µM for the half of the compounds with a filed dose
Hits are given with their value; – = inactive; ? = inconclusive; · = no result given; + = active, no number; [ ] = dose if it differs, or a comment. Many of the other results were omitted from the sample, so hits are more common in it than they were. Unless noted, the call rests on the fitted dose curve; in most records, active means well fitted curve in the direction sought with a large enough effect; inconclusive means small, poorly fitted or top-dose-only effect, or another doubt; inactive means no such curve, though single readings can be large; an effect the other way counts as inactive or inconclusive.

SMILES | Tb PYK inh | FBPA Giardia inh | LmPK inh | Shiga inhibitor | RE007 growth inh | Cycloheximide cs
COc1ccc(-c2cc3ccc(O)c(CN4CCOCC4)c3oc2=O)cc1 | – | · | · | · | · | ·
O=C(Nc1ccncc1)Nc1ccc(Cl)cc1Cl | – | – | – | – | – | –
COc1ccc(/C=C/C(=O)Nc2cccnc2Cl)cc1 | – | – | – | 60 | – | 42
C(=N\NC1=Nc2cccc3cccc1c23)/c1ccccn1 | – | ? | – | 97 | ? | 53
COc1ccc(C2CC(C)(c3ccc(OC)cc3)Nc3ccccc3N2)cc1 (configuration not stated) | – | ? | – | 108 | – | 53
COc1ccc(NC(=O)CSCc2ccccc2C)cc1 | – | – | – | 65 | – | 54
CN(c1ccccc1)c1ccc(/C=C(\CCC(=O)O)c2nc3ccccc3s2)cc1[N+](=O)[O-] | – | – | – | – | – | 16.5
O=C(NNC(=S)NCc1ccco1)c1cccs1 | – | – | – | – | – | –
O=C1C2C3C=CC(C3)C2C(=O)N1/N=C/c1ccc(-c2ccccc2[N+](=O)[O-])o1 (configuration not stated) | – | ? | – | 66 | – | 32
Cc1ccccc1C(=O)N/N=C/c1cccc2ccccc12 | – | – | – | 46 | – | 16
COc1ccccc1NC(=O)C1=C(C)Nc2nc(SCc3ccc(Cl)cc3)nn2C1c1ccccc1Cl (configuration not stated) | – | · | · | · | · | ·
O=C(O)c1ccc(CSc2nc3ccc(N4C(=O)C5C6C=CC(C6)C5C4=O)cc3s2)cc1 (configuration not stated) | – | – | – | – | – | –
CC(C)C[C@H](NC(=O)OC(C)(C)C)c1nnc(SCc2cccc(F)c2)o1 | – | – | – | 27 | – | –
Cc1cccc(NC(=O)c2cccs2)n1 | – | – | ? | 78 | – | 38
CC(C)COC(=O)Nc1nnc(SCCOc2ccccc2)s1 | – | – | – | – | – | –
CC(C)c1ccc(NC(=O)C2CCN(S(=O)(=O)c3cccc4nsnc34)CC2)cc1 | – | · | · | · | · | ·
FC(F)Oc1ccc(C2N=C(c3ccccc3)NO2)cc1 (configuration not stated) | – | – | – | 78.6 | – | 45.4
Cc1ccc(S(=O)(=O)N2CCOCC2)cc1C(=O)NCCN1C(=O)S/C(=C\c2ccccc2Cl)C1=O | – | – | – | – | – | –
Cc1cccc(OCCn2c(=S)[nH]c3ccccc32)c1 | ? | – | – | – | – | 13
CCN(CC)C(=O)Cn1c(=O)n(-c2ccc(C)c(C)c2)c(=O)c2c(C)c(C(=O)N(CC)CC)sc21 | – | · | · | · | · | ·
O=C(O)C1C(c2ccccc2)c2ccccc2C(O)C1CO (configuration not stated) | – | · | · | · | – | ·
CCN(CCn1cccn1)C(=O)C1CCC(=O)N(CCc2cccc(F)c2)C1 (configuration not stated) | – | · | – | – | ? | –
O=C(Cc1c[nH]c2ccccc12)NCc1ccncc1 | – | · | – | – | – | –
Cc1nc(C)c(-c2ccc(SCC(=O)Nc3ccc(C)c(Cl)c3)nn2)s1 | – | · | – | – | – | –
O=C(CCSCCc1ccccn1)Nc1ccc(Cl)cc1 | – | · | · | · | · | ·
SMILES | Tb PYK inh | FBPA Giardia inh | LmPK inh | Shiga inhibitor | RE007 growth inh | Cycloheximide cs
Cc1ccc(-n2cnc3cc(C(=O)NCc4ccc(F)cc4)ccc32)c(C)c1 | – | · | · | · | · | ·
COc1cc(OC)cc(C(=O)OCC(=O)c2cc(C)n(CC3CCCO3)c2C)c1 (configuration not stated) | – | · | · | · | – | ·
C[C@H]1CC[C@H]2C(=O)N3[C@H](c4ccccc4Br)[C@@H](C)CC[C@H]3C(=O)N2[C@@H]1c1ccccc1Br | · | – | – | – | · | –
O=C(NC(=O)c1ccccc1)Nc1cccc(S(=O)(=O)N2CCCCC2)c1 | – | – | – | – | – | –
CNC(=O)C(=O)Nc1cc2c3c(c1)C(C)C(=O)N3CCC2 (configuration not stated) | – | · | – | – | – | –
CC(C)N1C(=O)C(O)(c2c[nH]c3ccccc23)c2ccccc21 (configuration not stated) | – | · | · | · | · | ·
O=C1c2ccccc2NC(c2cccc(O)c2)N1Cc1ccco1 (configuration not stated) | – | – | – | – | – | –
CCCN1CCC(NC(=S)Nc2ccc([N+](=O)[O-])cc2)CC1 | – | – | – | – | – | 10
CCc1nn2c(-c3ccccc3OC)ccnc2c1-c1ccc(F)cc1 | – | · | · | · | · | ·
COc1ccc(CC(=O)Nc2cc(C)ccn2)cc1 | – | – | – | 86 | – | 42
COc1ccc(NC(=O)c2ccc(NCCN3C(=O)CCC3=O)c([N+](=O)[O-])c2)cc1 | – | – | – | – | – | –
CN(C)C(=O)c1ccc(COc2ccccc2Br)o1 | – | – | – | 86 | – | 43
CCC(Cn1nnc2ccccc2c1=O)NC(=O)Nc1cccc(C)c1C (configuration not stated) | – | · | · | · | · | ·
COc1ccccc1NC(=O)Nc1ccnn1C1CCN(C(=O)c2cscn2)CC1 | – | · | – | – | – | 32.3
O=C(c1cc(S(=O)(=O)N2CCOCC2)ccc1F)N1CCCc2ccccc21 | – | – | – | – | – | 22
CCOc1ccc(NC(=S)NCCCc2ccccc2)cc1 | – | – | – | – | – | –
COc1ccc(C2N=C(c3ccccc3)NC(c3ccccc3)=N2)cc1 | – | – | – | – | – | –
Cc1nnc(N/N=C/c2ccc(Br)cc2)n1N | – | ? | – | · | – | 10.0
CCC(C)NC(=O)c1cc2cc(S(=O)(=O)N3CCCCC3)ccc2n1C (configuration not stated) | – | · | · | · | · | ·
Clc1ccc(/C=C/c2ncc[nH]2)c(Cl)c1 | – | – | – | 65 | – | 46
COc1ccc(/C=C(\CC(=O)O)c2nc3ccccc3s2)cc1O | – | – | – | 71.9 | – | –
O=C(NNC(=O)c1ccccc1OCc1ccccc1Cl)c1csc(N2CCOCC2)n1 | – | · | – | – | – | 10
COc1cc2c(cc1OC)C(COc1ccc(F)cc1)N(C(=O)Cc1ccc(F)cc1)CC2 (configuration not stated) | – | · | · | · | · | ·
CC(C)C(NC(=O)C1CCCCC1)C(=O)Nc1ccc2c(c1)OCCO2 (configuration not stated) | – | – | – | + | – | 63.2
CN(c1ccc(C(=O)NCCSC(C)(C)C)cc1)S(=O)(=O)c1ccccc1 | – | – | – | – | – | 11
SMILES | Tb PYK inh | FBPA Giardia inh | LmPK inh | Shiga inhibitor | RE007 growth inh | Cycloheximide cs
Cc1nc(-c2ccc(S(=O)(=O)Nc3cc(Cl)ccc3C)cc2)co1 | – | · | · | · | · | ·
CCOc1ccc(NC(=O)Cn2nnc(-c3nc(-c4ccncc4)no3)c2N)cc1 | – | · | · | · | · | ·
O=C(O)c1cc(-c2ccc3ccccc3n2)nc2ccccc12 | – | ? | – | – | – | –
Cc1ccccc1NC(=O)c1ccc2c(c1)OCCO2 | – | – | – | 137 | – | 18
COc1ccc(CCN2CC(C(=O)OCc3ccccc3Cl)CC2=O)cc1OC (configuration not stated) | – | · | · | · | – | ·
COc1cccc(CN(C)C(=O)c2ccc(Cl)c(S(=O)(=O)N3CCCCCC3)c2)c1OC | – | · | · | · | – | ·
CCc1ccccc1NC(=O)c1noc2c1CC(C(C)(C)C)CC2 (configuration not stated) | – | · | · | · | · | ·
